# Test results reported in PubChem BioAssay AID493011 (Sanford-Burnham Center for Chemical Genomics, 2011).
# Screen size: about 330,000 compounds; about 1,400 (0.42%) were called active. Many of the other results were omitted from the sample, so actives are more common in it than they were. A number with no mark means an inactive call.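 Rule for the calls: active = at least 40% inhibition at 20 µM here, with at most 30% in a related deaminase screen; inactive = the rest.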
# Target: DNA dC->dU-editing enzyme APOBEC-3A (Homo sapiens) (UniProt P31941)
# Assay: blockers of A3A cytidine deamination on DNA – biochemical, FAM/TAMRA oligo cleavage fluorescence, selectivity assay for APOBEC3G inhibitor project, primary screen (AID 493011);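 note: plate controls were A3A with DMSO for no effect and wells lacking A3A enzyme for full effect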
# Conditions: recombinant A3A, FAM/TAMRA ssDNA deamination fluorescence; at 20 µM; stronger effect = higher value
# DNA dC->dU-editing enzyme APOBEC-3A (Homo sapiens), sequence (P31941 whole entry, looked up): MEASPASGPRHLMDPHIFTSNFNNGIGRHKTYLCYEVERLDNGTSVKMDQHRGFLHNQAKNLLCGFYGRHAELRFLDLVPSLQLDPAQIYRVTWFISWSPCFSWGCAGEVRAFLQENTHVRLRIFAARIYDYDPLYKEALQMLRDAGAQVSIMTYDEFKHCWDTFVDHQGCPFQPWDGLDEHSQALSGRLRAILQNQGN
row,Structure (SMILES),inhibition
1,CCC(=O)Nc1ccc(Nc2nc(Cl)nc(Nc3ccc(NC(=O)CC)cc3)n2)cc1,-1.91%
2,COc1ccc(CCNC(=O)COC(=O)c2cnc(Cl)c(Cl)c2)cc1,4.13%
3,Cc1ccc(N/N=C2\COC(C)(C)CC2=O)cc1,-3.88%
4,Cc1ccc(C2=C/C(=C\c3cccnc3)C(=O)O2)cc1,42.5% (active)
5,Cc1ccc(N(Cc2ccccc2O)C(=O)c2ccccc2F)cc1,3.92%
6,CCOc1ccc(C(=O)NCC(=O)N2CCCCCCC2)cc1OCC,-0.114%
7,O=C(CNC(=O)c1ccc(Br)o1)Nc1ccccc1,-8.36%
8,O=C(CSc1nc2ccccc2c(=O)[nH]1)Nc1nc(-c2ccc(Br)cc2)cs1,44.5% (active)
9,CC(C)CCN1CCC(C)(NC(=O)c2ccccc2)C1=O (centres undefined),0.313%
10,N#Cc1ccsc1NC(=O)CN1CCCCC1,-2.27%
11,O=C(NCCCNCc1ccccc1)c1ccc(/C=N/O)nc1,0.078%
12,O=C(c1ccc(S(=O)(=O)NCc2ccco2)cc1)N1CCN(c2ccccc2)CC1,-1.4%
13,CCN(CC(=O)NCc1cccs1)c1nnnn1-c1ccccc1,-3.14%
14,CCS(=O)(=O)c1ccc(-c2cccc(NC(=O)c3ccc(Br)o3)c2)nn1,95.4% (active)
15,CC(=O)Nc1ccc(NC(=O)CSc2nnc(C3CC3)n2-c2ccccc2)cc1,10.5%
16,COC(=O)C1=C(C)N(Cc2ccccc2)C(=NCCCOC(C)C)N[C@H]1c1ccccc1,45.5% (active)
17,CC(=O)Nc1ccc(S(=O)(=O)Oc2ccc(/C=N/N=C3/NC(=O)C(CC(=O)O)S3)cc2)cc1 (centres undefined),-1.33%
18,CNc1ccc([N+](=O)[O-])cc1C(=O)O,43.2% (active)
19,O=C(CN1CCN(S(=O)(=O)c2cc(Cl)ccc2Cl)CC1)c1ccc(O)c(O)c1,-5.68%
20,O=C(c1n[nH]c2c1CCC2)N1CCCC(Nc2cccc(F)c2)C1 (centres undefined),-3.42%
21,COc1ccc(C(=O)OCC(=O)NC(=O)CCSc2ccccc2)cc1,0.284%
22,COc1ccc(C)cc1NC(=O)CNCc1cccs1,-2.55%

row,Structure (SMILES),inhibition
1,NS(=O)(=O)c1ccc(CNC(=O)c2cccc(Oc3ccccc3)c2)cc1,-0.736%
2,O=C1C2C3C=CC(C4CC34)C2C(=O)N1/N=C/c1ccc(-c2ccccc2[N+](=O)[O-])o1 (centres undefined),-4.49%
3,Cc1ccc(-c2ccc(=O)n(CC(=O)NCCCN3CCCCC3)n2)cc1,-1.5%
4,CC(=O)c1ccc(N2CCN(C(=O)c3ccc4nc[nH]c4c3)CC2)cc1,-2.31%
5,CC[n+]1c(C)n(-c2ccccc2)c2ccc(NC(C)=O)cc21,60% (active)
6,Cc1ccc(CCCOC(=O)C[N+]2(C)CCCC2)cc1,29.9%
7,NC(N)=N/N=C/c1ccc(OCc2ccc(Cl)cc2Cl)cc1,0.729%
8,O=C(Cn1cnc2ccccc2c1=O)Nc1cccc(S(=O)(=O)N2CCCCC2)c1,2.51%
9,CCCc1nnc(SCC(=O)Nc2ccc(C(=O)OCC)cc2)o1,-2.03%
10,CN1CCN(S(=O)(=O)c2cccc(C(=O)Nc3sccc3C#N)c2)CC1,0.346%
11,O=C(COC(=O)C1CCN(S(=O)(=O)c2ccc3c(c2)OCCO3)CC1)Nc1ccccc1OC(F)F,3.88%
12,CCOc1c(OC)cccc1C(=O)NCC1(c2ccccc2)CCCC1,-3.19%
13,COc1ccccc1CNC(=O)C1CCN(S(C)(=O)=O)CC1,3.64%
14,CC(=O)c1cccc(NC(=O)c2cc(C)nn2-c2ccccc2)c1,-0.424%
15,Cc1cc(C(=O)N/N=C/c2ccccn2)c2ccccc2n1,-3.08%
16,CC(=O)c1c(C)n(-c2ccc(N(C)C)cc2)c2ccc(OCC(N)=O)cc12,-1.38%
17,O=C(Oc1ccc(-c2nc(-c3ccccn3)no2)cc1)c1ccccc1,2.42%
18,COc1cc(/C=N/NC(=S)Nc2cccnc2)cc(OC)c1O,-4.38%
19,CCNC(=O)COC(=O)CCNC(=O)c1cccc(C)c1,82.3% (active)
20,O=C(NNC(=O)c1cnccc1C(F)(F)F)c1ccc(Cl)cc1,-3.45%
21,C=CC1=C(C(=O)O)N2C(=O)[C@@H](NC(=O)/C(=N\OCC(=O)O)c3csc(N)n3)[C@H]2SC1,13.4%
22,C/C(N)=C(/C#N)C(=O)COC(=O)C1CCN(C(=O)c2ccc(Cl)cc2)CC1,-0.831%
